Source: PubChem (National Center for Advancing Translational Sciences (NCATS))
The list is not random: actives were taken first. Their share in the collection is about 7.3%.
ELG1 genotoxic = qHTS screen for small molecules that induce genotoxicity in human embryonic kidney (HEK293T) cells expressing luciferase-tagged ELG1. HEK293T ELG1-luciferase reporter, luminescence, 16 h. Potency, µM (titrated, usually from 46 µM), for inactives: top-dose activity change, positive = activation, actives largely listed as activators. 330,000 tested, 1.3% active; also: % of control where 0% means no effect; nearly all actives have a fitted effect of over 60% in size
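Screening used a luciferase reporter fused to human ELG1 in HEK293T cells. Luminescence was read on a CCD plate imager after 16 hr exposure and 30 min ONE-Glo incubation.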
FLuc modulator = qHTS profiling assay for firefly luciferase inhibitor/activator using purifed enzyme and Km concentrations of substrates (counterscreen for miR-21 project); AID 588342, 2011; Luciferin 4-monooxygenase (Photinus pyralis), P08659; purified FLuc, Km substrates, luminescence inhibition; Potency, µM (series often up to 57.5 µM), without a hit: top-dose activity change, negative = inhibition, most hits filed as inhibitors; 360,000 tested, 6.9% active;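 also: plate controls were vehicle for no effect and reference inhibitor for full effect; nearly all actives have a fitted effect of over 55% in size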
Target sequence (P08659 whole entry, looked up): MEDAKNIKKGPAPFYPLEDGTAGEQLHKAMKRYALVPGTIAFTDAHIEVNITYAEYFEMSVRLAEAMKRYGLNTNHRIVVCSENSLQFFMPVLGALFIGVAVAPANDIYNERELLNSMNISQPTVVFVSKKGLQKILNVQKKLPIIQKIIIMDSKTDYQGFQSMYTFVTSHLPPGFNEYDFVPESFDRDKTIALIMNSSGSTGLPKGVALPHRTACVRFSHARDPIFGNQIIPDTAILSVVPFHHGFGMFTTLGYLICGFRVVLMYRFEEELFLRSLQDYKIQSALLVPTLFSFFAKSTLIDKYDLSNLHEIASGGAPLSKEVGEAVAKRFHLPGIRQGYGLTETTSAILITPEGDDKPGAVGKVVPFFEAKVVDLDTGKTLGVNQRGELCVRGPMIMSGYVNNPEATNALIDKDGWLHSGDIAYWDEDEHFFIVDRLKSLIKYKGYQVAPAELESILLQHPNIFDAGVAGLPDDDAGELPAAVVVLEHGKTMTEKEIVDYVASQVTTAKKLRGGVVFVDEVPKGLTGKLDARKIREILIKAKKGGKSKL
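Biochemical qHTS of compounds, final roughly 60 µM downward over six points, against 10 nM purified firefly luciferase using Km concentrations of substrates (10 uM D-luciferin, 10 uM ATP) in Tris acetate pH 7.5 buffer; luminescence output.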
SMN2 splice enh = qHTS Assay for Enhancers of SMN2 Splice Variant Expression. AID 1458, 2008. 210,000 tested, 2.8% active. HEK293 SMN2-luciferase splicing reporter, luminescence, 30-36 h. Potency, µM (titrated, usually from 46.1 µM), for inactives: at the top dose activity change, positive = activation, usual class: activators; also: % of control where 0% means no effect; nearly all actives have a fitted effect of over 55% in size
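qHTS luciferase splicing reporter: luminescence rises when SMN2 exon 7 is included in transfected HEK293 cells. Compound exposure lasted 30-36 h at 37C, with 4.5 mM final sodium butyrate as control, followed by a ONE-Glo read.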
NPC1 prom act = qHTS Assay for NPC1 Promoter Activators. Huh7 NPC1 promoter luciferase reporter, 24 h. Potency, µM (top dose mostly 9.22 µM), for the others: top-dose activation, hits mostly activators. 320,000 tested, 2.4% active. AID 485313, 2010; also: % of control where 0% means no effect; nearly all actives have a fitted effect of over 60% in size
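Luciferase expression driven by the NPC1 promoter was measured in stably transfected Huh7 cells after a 24 h compound incubation, using a luciferase reagent and a luminescence read.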
p53 reactivator = qHTS assay for re-activators of p53 using a Luc reporter | 320,000 tested, 0.063% active | Potency, µM (top dose mostly 92.2 µM), for inactives: at the highest dose activity change, positive = activation, actives largely listed as activators | H1299 p53-A138V BP100-luciferase reporter, luminescence, 24 h | AID 504706, 2011; also: % of control where 0% means no effect; nearly all actives have a fitted effect of over 45% in size
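p53-null H1299 cells stably carrying temperature-sensitive p53-A138V and a BP100-luciferase reporter were pinned with compounds (4-point, 1:5 series) and held 24 hrs at 37 deg C. Luminescence was read 10 min after detection reagent.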
Rab9 promoter act = qHTS Assay for Rab9 Promoter Activators. Huh7 Rab9 promoter-luciferase reporter, luminescence, 24 h. Potency, µM (top dose mostly 9.22 µM), without a hit: top-dose activation, negative = inhibition, most hits filed as activators. 320,000 tested, 2.8% active. AID 485297, 2010; also: % of control where 0% means no effect; nearly all actives have a fitted effect of over 60% in size
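Luciferase signal after 10 min detection reagent at ambient indicates Rab9 promoter upregulation; stably transfected Huh7 cells were treated 24 h with compound in DMSO at 37 °C, 5% CO2.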
* = called active by the depositor; ? = inconclusive; . = no result shown; [ ] = another dose, or the depositor's remark. Calls follow the shape of the dose curve; as a rule, active = well fitted curve in the direction sought with a large enough effect; inconclusive = small, poorly fitted or top-dose-only effect, or another doubt; inactive = no such curve, though single readings can be large; an effect the other way counts as inactive or inconclusive. Potency is read from the fitted curve at half-maximal effect.

SMILES	ELG1 genotoxic	FLuc modulator	SMN2 splice enh	NPC1 prom act	p53 reactivator	Rab9 promoter act
CC(C)(C)C(=O)CSc1ncnc2c1cnn2-c1ccccc1	?	1.2µM*	.	0.71µM*	11%	0.63µM*
Cc1cc2c(cc1C)NC1=C(N2)OC(c2cccc(O)c2)C1=O (stereo unspecified)	6%	?	.	-1%	0%	-3%
CCNc1ncc2nc(CCc3ccccc3)c(=O)n(-c3ccccc3)c2n1	.	.	-28%	.	.	.
Cc1n[nH]c(=S)n1/N=C/c1ccc(OCc2ccc(Cl)cc2)cc1	2%	19µM*	-6%	15%	14%	13%
CCCCc1c(O)nc(SC2CC(=O)N(c3ccc(C(=O)OCC)cc3)C2=O)[nH]c1=O (stereo unspecified)	-1%	21µM*	.	-2%	-3%	-3%
COc1ccccc1-c1c(C)nn2c(C(F)(F)F)cc(-c3ccccc3)nc12	.	-1%	2%	.	.	.
Cc1ccc(NC(=O)c2ccc(NC(=O)N3CCSc4ncccc43)cc2)c(Cl)c1	.	-1%	.	.	.	.
CCc1ccc(OCC(=O)Nc2cc(-c3ccc(C)cc3)no2)cc1	.	-1%	17%	.	.	.
CCn1c(SCC(=O)Nc2ccc3c(c2)OCCO3)nnc1C1CC1	1%	15µM*	.	-3%	5%	-3%
Cc1cc(/C=C2\C(=N)N3N=C(S(C)(=O)=O)SC3=NC2=O)c(C)n1Cc1ccccc1	1%	17µM*	-15%	-4%	0%	-4%
NS(=O)(=O)c1ccc(C(=O)Nc2ccc(-c3nc4cccnc4s3)cc2)cc1	?	12µM*	.	1.4µM*	23%	1.4µM*
O=C(CSc1nnnn1C1CCCC1)Nc1cccc(NC(=O)c2ccco2)c1	1%	?	-1%	-1%	-5%	-1%
CCOc1ccc(N=Cc2c(C)[nH]n(-c3nc4ccccc4[nH]3)c2=O)cc1	3%	8.5µM*	12%	25%	?	?
NC(=S)N/N=C/c1cn(-c2ccccc2)nc1-c1cccnc1	7%	6µM*	.	15%	1%	12%
COc1nc(-c2ccccc2)ccc1-c1noc(-c2ccco2)n1	21µM*	8.5µM*	13µM*	?	?	4µM*
O=C(O)c1ccc(N2C(=O)/C(=C/C=C/c3ccccc3)SC2=S)cc1	0%	?	-14%	-4%	-2%	1%
COc1ccc(/C=C2\CCc3ccccc3C2=O)cc1CN1CCOCC1	?	7.6µM*	.	2%	?	-1%
O=C(Nc1ccc(Cl)c(-c2nc3ccccc3[nH]2)c1)c1ccc2c(c1)OCO2	-3%	12µM*	6%	8%	3%	0%
Cc1ccc(-n2c(C)cc(-c3csc(N)n3)c2C)cc1	2%	11µM*	0%	9%	-1%	0%
CCOC(=O)c1ccc(NC(=O)c2c(-c3c(F)cccc3Cl)noc2C)cc1	.	4%	6%	.	.	.
CCOC(=O)C1CCN(C(=O)Cn2c(=O)oc3cc(S(=O)(=O)N4CCC(C)CC4)ccc32)CC1	.	-4%	-6%	.	.	.
C=C[C@]1(C)C[C@H](OC(=O)CO)[C@]2(C)C3C(=O)CC[C@]3(CC[C@H]2C)[C@H](C)[C@H]1O (stereo partly specified)	.	.	1%[9.22 µM]	.	.	.
CC(=O)c1ccc(NC(=O)Nc2ccc3c(c2)nc(C)n3C)cc1	?	19µM*	?	?	10%	3.2µM*
N/C(=N\OC(=O)c1ccc(Br)cc1)c1cccc([N+](=O)[O-])c1	?	0.85µM*	.	?	8%	28%
O=C(/C=C/c1ccc[nH]1)c1ccc(F)cc1	?	12µM*	?	6%	12%	1%
SMILES	ELG1 genotoxic	FLuc modulator	SMN2 splice enh	NPC1 prom act	p53 reactivator	Rab9 promoter act
Cc1scc(C(=O)N/N=C/c2ccsc2)c1C	10µM*	2.1µM*	18µM*	?	?	2.8µM*
CC1CCN(C(=O)c2cc(-c3ccccc3O)on2)CC1	2.6µM*	2.7µM*	?	2.5µM*	?	3.2µM*
O=C(Nc1ncccn1)C1CCCCC1	-2%	0%	.	-5%	1%	-13%
Cc1cnc(NC(=O)c2ccc3ncsc3c2)s1	?	3µM*	.	1.3µM*	?	0.71µM*
O=C(NCc1ccco1)c1cccc(NC(=O)c2ccco2)c1	7%	-18%	-8%	-2%	5%	7%
Cc1cccc(-n2cc(CN3CCCN(C=O)CC3)c(-c3cccc(F)c3)n2)c1	1%	13µM*	.	-5%	0%	0%
CC(Oc1ccccc1F)C(=O)Nc1ccc(-c2nc3ccccc3s2)cc1 (stereo unspecified)	.	-7%	.	.	.	.
O=C1C2C3C=CC(C3)C2C(=O)N1c1nc2ccccc2s1 (stereo unspecified)	0%	19µM*	-16%	2%	3%	-5%
CC(=O)c1c(C)[nH]c(C(=O)Nc2cc(S(=O)(=O)N3CCCCC3)ccc2C)c1C	12%	4%	.	-4%	-11%	1%
Cc1cccc(C2N=C(N)Nc3nc4ccccc4n32)c1 (stereo unspecified)	5%	-2%	2%	-4%	-1%	-4%
Cc1ccc(COc2ccc(/C=N/O)cc2)cc1	?	5.4µM*	10µM*	?	?	1.3µM*
COc1ccc(-c2nc3ccccc3c(=O)[nH]2)cc1	9.2µM*	3.4µM*	.	1.4µM*	?	0.71µM*
CCn1c(CN2CCOCC2)nc2cc(NC(=O)c3cccc([N+](=O)[O-])c3)ccc21	.	-11%	.	.	.	.
CCOc1ccc(-c2cc(C(=O)NCCCOC)c3c(-c4ccc(CC)cc4)[nH]nc3n2)cc1	.	1%	.	.	.	.
COC(=O)[C@@H](NC(=O)O[C@@H]1C(=O)c2cc(Br)ccc2O[C@H]1c1ccc2c(c1)OCO2)C(C)C	.	.	-3%	.	.	.
CN(C(=O)CSc1nnc(-c2ccc([N+](=O)[O-])cc2)o1)c1ccccc1	.	2%	.	.	.	.
COc1cc(C=O)ccc1OCCCOc1ccccc1[N+](=O)[O-]	?	?	?	1%	?	-4%
COc1ccccc1CNC(=O)CN1C(=O)NC(Cc2ccccc2)(c2ccccc2)C1=O (stereo unspecified)	4%	.	.	.	-10%	.
COc1ccc(C(=O)/C=C/c2ccc(OC)c(COc3ccc(F)cc3)c2)cc1	-3%	5.4µM*	.	2%	15%	19%
COc1ccc(SC[C@H](CC(C)C)N2CCN(CCc3ccccc3)CCC2=O)cc1	-3%	19µM*	.	14%	23%	0%
